In PubChem BioAssay AID488969 (Vanderbilt High Throughput Screening Facility, 2010):
Values joined by “and” are separate entries in the source; they are usually repeats but may differ in a detail not shown here. Equal values may be shown once. Whole data set: some 110,000 compounds, median “z-score” near -0.1, cut for the highest 2% near 2. Shown is part of a subset that was picked to be rich in the highest values. Active and inactive are the calls of the source.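 How the source made its calls: active means z-score in the third read window above 3 or below -3; inactive means the rest.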

Each compound was assayed against Metabotropic glutamate receptor 8 (Rattus norvegicus) (UniProt P70579) (assay: mGluR8 Gi/Go-coupled signaling modulation – cell-based, rat, thallium flux, HTS, primary screen (AID 488969)). Settings: HEK293 rat mGluR8, GIRK (G protein-gated inwardly rectifying potassium channel) thallium flux, FluoZin2; at 10 µM; stronger effect = higher value; submaximal glutamate (EC20) added with thallium.
Chain of Metabotropic glutamate receptor 8 (Rattus norvegicus) (P70579 whole entry, looked up): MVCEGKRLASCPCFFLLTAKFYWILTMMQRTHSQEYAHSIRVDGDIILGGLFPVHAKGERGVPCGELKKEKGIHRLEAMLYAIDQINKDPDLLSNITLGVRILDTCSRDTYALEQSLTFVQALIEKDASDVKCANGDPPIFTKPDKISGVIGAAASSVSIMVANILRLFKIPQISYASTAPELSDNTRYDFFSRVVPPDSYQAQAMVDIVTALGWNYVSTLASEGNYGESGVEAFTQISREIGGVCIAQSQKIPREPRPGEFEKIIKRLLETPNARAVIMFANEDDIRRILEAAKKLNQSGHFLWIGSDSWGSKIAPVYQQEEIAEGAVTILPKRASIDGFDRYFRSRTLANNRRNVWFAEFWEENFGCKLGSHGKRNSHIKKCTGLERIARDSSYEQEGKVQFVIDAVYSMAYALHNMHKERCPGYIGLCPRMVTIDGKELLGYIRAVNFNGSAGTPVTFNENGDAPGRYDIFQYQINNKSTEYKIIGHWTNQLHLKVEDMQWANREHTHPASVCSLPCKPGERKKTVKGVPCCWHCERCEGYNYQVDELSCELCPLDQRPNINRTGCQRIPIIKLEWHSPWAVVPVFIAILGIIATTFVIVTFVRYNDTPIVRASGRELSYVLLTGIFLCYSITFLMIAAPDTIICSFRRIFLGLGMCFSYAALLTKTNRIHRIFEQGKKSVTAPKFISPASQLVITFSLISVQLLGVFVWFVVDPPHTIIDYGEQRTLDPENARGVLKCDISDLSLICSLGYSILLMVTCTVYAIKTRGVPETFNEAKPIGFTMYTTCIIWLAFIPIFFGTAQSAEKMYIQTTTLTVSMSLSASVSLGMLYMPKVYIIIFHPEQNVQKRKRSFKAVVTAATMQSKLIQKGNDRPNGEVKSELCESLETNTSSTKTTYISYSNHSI

SMILES	z-score
COC(=O)c1c(NC(=O)CN2CCN(S(=O)(=O)c3ccccc3)CC2)sc2c1CCC(C)C2 (stereo not drawn)	-0.486
Cc1ccc(NC(=O)CSc2nc3ccccc3c3nc(CCc4c(C)n[nH]c4C)nn23)cc1F	-0.264
SC(COCc1ccccc1)CN1CCN(Cc2ccc3c(c2)OCO3)CC1 (stereo not drawn)	3.02 (active)
Nc1cc(=O)[nH]c(=O)n1Cc1ccco1	0.299
COc1ccc(OCC(=O)NC(=S)Nc2ccc(S(=O)(=O)Nc3cc(OC)nc(OC)n3)cc2)cc1	-0.254
Cc1ccc(-n2nnnc2SCC(=O)NCCC2=CCCCC2)c(C)c1	0.08
O=[N+]([O-])c1ccc(-c2nnc(CSc3nc(-c4ccccc4)nc4ccc(F)cc34)o2)cc1	0.0904
C/C(=N\NC(=O)Nc1ccccc1)c1ccccc1	-0.157
CCOc1cc(/C=N/NC(=O)CNc2cccc(C)c2)ccc1OC(=O)c1ccccc1	5.52 (active)
O=C(Nc1nnc(C2=COCCO2)o1)c1ccc(Cl)cc1	0.709
COc1ccc(NC2=Nc3cccc4cccc2c34)cc1	-0.54
COc1ccc(C2CC(c3ccc(Cl)cc3Cl)Nc3nc(N)nn32)cc1 (stereo not drawn)	1.46
CCOC(=O)c1cccc(NC(=O)C2CCCN2S(=O)(=O)c2cccc3cccnc23)c1 (stereo not drawn)	-0.226
Cc1ccc(C(=O)NCCCn2ccnc2)cc1[N+](=O)[O-]	0.161
C=CCNC(=O)NC(=O)CSc1nc2cc([N+](=O)[O-])ccc2n1-c1cccc(C(F)(F)F)c1	2.75
CCCC(=O)NC(=S)Nc1ccccc1N1CCOCC1	-0.0717
O=c1ccc2cc(S(=O)(=O)Nc3ccc(F)cc3)ccc2o1	-0.226
Cc1cc(C)c(S(=O)(=O)c2ccccc2)c(OC(=O)c2c(Cl)cccc2Cl)n1	-0.286
CC(C)Oc1ccc(C(=O)NC2(C(F)(F)F)N=C3SCCN3C2=O)cc1 (stereo not drawn)	0.873
CCCCn1c(SCC(=O)NC(C)CC)nc2ccc(N3CCOCC3)cc2c1=O (stereo not drawn)	0.126
Cc1ccccc1C(=O)NC(=S)Nc1sc2c(c1C#N)CCCC2	5.02 (active)
CCC(=O)NCc1cc(-c2nn(C)c(=O)c3ccccc23)ccc1C	-0.415
CNC(=S)NNC(=O)c1sccc1C	-0.0354
CCCCC1(O)CC(C(F)(F)F)=NN1C(=O)COc1ccccc1 (stereo not drawn)	0.45
CC(C)c1ccc(C(=O)N2CCCN(C(=O)c3ccc(C(C)C)cc3)CC2)cc1	-0.119

SMILES	z-score
S=c1[nH]nc(-c2ccco2)n1/N=C/c1ccc(Cl)cc1Cl	6.87 (active)
COC(=O)c1ccc(C(C(=O)NCc2ccccc2)N(Cc2cccs2)C(=O)c2cnccn2)cc1 (stereo not drawn)	-0.245
Cc1ccc2c(c1)C1CCCC3C1N2CC(=O)N3Cc1ccccc1 (stereo not drawn)	-0.338
O=c1c2ccccc2nc(SCc2nnc(-c3ccccc3)o2)n1-c1ccc(F)cc1F	-0.56
CC(C)OC(=O)CSc1nc2ncccc2[nH]1	-0.0946
CC(C)(C)c1ccc(C(=O)NCC(=O)OCC(=O)Nc2ccc3c(c2)OCCO3)cc1	0.131
Cc1c(NC(=O)Cn2cnc3c(=O)n(C)c(=O)n(C)c32)cccc1-c1nc2ccccc2o1	0.183
CCCCNC(=O)Nc1ccccc1C(=O)NCc1ccco1	0.486
COc1ccc(C(=O)CSc2ccc(-c3ccco3)nn2)cc1	0.654
O=C1c2ccccc2C(=O)N1CC1=CCS(=O)(=O)C1	0.399
CCCCNS(=O)(=O)c1ccc(S(=O)(=O)NCc2ccncc2)cc1	2.5
Cc1cccc(C)c1NC(=O)CSc1nc(COc2ccccc2)nc2ccccc12	0.755
Cc1cccc(S(=O)(=O)NC(Cc2c[nH]c3ccccc23)C(=O)O)c1 (stereo not drawn)	2.17
CC(/C=N\NC(=O)c1cccnc1)c1ccccc1 (stereo not drawn)	-0.201
CC(C)c1ccc2c(c1)C1(NN=C(c3ccccc3)S1)C(=O)N2 (stereo not drawn)	0.979
O=C(NCCCN1CCCC1)c1ccc(CSCc2cccc(Cl)c2)o1	3.42 (active)
Cc1cccc(NC(=S)N=Nc2c(O)n(CN3CCOCC3)c3ccccc23)c1C	2.19
O=C(CSCC(=O)N1CCCCC1)Nc1nc(-c2ccc(Cl)s2)cs1	2.68
Cc1ccc(C)n1-c1ccc(C(=O)NN)cc1	2.5
CC(C)(C)NS(=O)(=O)c1ccc(NS(C)(=O)=O)cc1	-0.0947
C=CCNc1nc(N2CCCC2)nc2ccccc12	2.37
CCN(C(=O)COC(=O)c1cc(NS(=O)(=O)c2ccc(Cl)c([N+](=O)[O-])c2)ccc1O)C1CCCCC1	2
CN(CCC#N)C(=S)Nc1ccc(Oc2ccccc2)cc1	-0.139
COc1ccc(CCNC(=O)CCSc2nc(-c3ccco3)cc(C(F)(F)F)n2)cc1OC	-2.59
Cc1cc(O)c(C(C[N+](=O)[O-])c2ccc(Cl)cc2)c(=O)o1 (stereo not drawn)	0.103

SMILES	z-score
O=C(NNC(=O)C1CCN(Cc2ccccc2)CC1)c1cccc(Cl)c1	0.0829
COC(=O)C1=CN(C(C)C)C=C(C(=O)OC)C1c1cc2c(cc1Br)OCO2	-0.0368
O=C(CSc1nnc(-c2cnccn2)n1Cc1ccco1)c1ccccc1	2.15
Cc1cccc(NC2=NC(=S)N(CC#N)C23CCCCC3)c1	1.02
N/C(=N\OC(=O)Cc1ccccc1)c1ccc(Br)cc1	2.92
O=C(Nc1ccc(F)c(F)c1)NC1CCCCC1	3.01 (active)
CCOC(=O)c1ccc(Nc2ncnc3ccc(C)cc23)cc1	-0.372
O=C(O)CSc1cccc2cccnc12	-0.347 and 0.372
CC(=O)Nc1ccc(Oc2nc(C)cc(C)n2)cc1	0.187
COc1ccc(/C=N/OCC(=O)Nc2nc3ccccc3s2)cc1	-0.132
COc1cc2c(cc1NCc1ccccn1)oc1ccccc12	-0.0883
COc1cccc(C2=NOC(C(=O)Nc3cccc(C(C)=O)c3)C2)c1OC (stereo not drawn)	0.301
O=C(Oc1cccc([N+](=O)[O-])c1)c1cc(-c2ccccc2)nc2ccccc12	0.17
CCC(C)n1c(SCC(=O)Nc2cc(C)on2)nc2ccccc2c1=O (stereo not drawn)	0.0932
Nc1nnc(C(=O)c2ccccc2N)s1	4.29 (active)
CCN(CCCNC(=O)CCNC(=O)Cn1cnc2ccccc2c1=O)c1ccccc1	0.554
O=C(Nc1ccccc1)Nc1nnc(-c2ccccc2)o1	-0.193
Fc1cc(Br)ccc1NC(=S)Nc1ccccc1	0.843
Cc1ccccc1-c1nc(-c2ccc(NC(=O)c3ccc(Br)o3)cc2)no1	0.0114
CCCc1nc(SCC(=O)Nc2nnc(CC)s2)c2c(C)c(C)sc2n1	-0.42
Cc1ccc(OCCCNC2CCCC2)cc1	-0.0441
COc1cc(C(=S)N2CCCC2)cc(OC)c1O	0.304
O=C(NCc1ccccn1)c1c(Cl)cccc1Cl	0.0849
